In the library only some 3.5% were active in any assay of this set; here they are far more common.
TEAD-YAP block: TEAD-YAP interaction inhibition; HEK-TIYL cells, TEAD-Gal4/YAP UAS-luciferase luminescence; inhibition, % at 9.12 µM; hit rate 1.4% among 640,000; in the data active means inhibition above about 32%;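 further: 0% = median of test compound wells and 100% = reference inhibitor wells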
GPR151 ag: human GPR151 activation; PathHunter beta-arrestin GPR151 cells, luminescence; activation, % at 11.2 µM; hit rate 1% among 650,000; Q8TDV0; in the data active means activation above about 4.9%;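 further: 0% = median of compound wells and 100% = cells with positive control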
MITF inh: blocks human microphthalmia-associated transcription factor | O75030 | AlphaScreen MITF homodimerization, bead proximity signal | inhibition, % at 2.6 µM | hit rate 0.91% among 650,000; in the data active means inhibition above about 50%;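 further: 0% = vehicle wells with protein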
FBW7 activator: activators of human E3 ligase FBW7. Q969H0. normalized activity (activation), % at 26.1 µM. hit rate 0.13% among 650,000. AlphaScreen FBW7–phospho-cyclin E peptide binding, activator screen; in the data active means normalized activity above about 1.9%;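 further: purified mutant Fbw7 with reduced substrate affinity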
Target sequence (Q969H0 whole entry, looked up): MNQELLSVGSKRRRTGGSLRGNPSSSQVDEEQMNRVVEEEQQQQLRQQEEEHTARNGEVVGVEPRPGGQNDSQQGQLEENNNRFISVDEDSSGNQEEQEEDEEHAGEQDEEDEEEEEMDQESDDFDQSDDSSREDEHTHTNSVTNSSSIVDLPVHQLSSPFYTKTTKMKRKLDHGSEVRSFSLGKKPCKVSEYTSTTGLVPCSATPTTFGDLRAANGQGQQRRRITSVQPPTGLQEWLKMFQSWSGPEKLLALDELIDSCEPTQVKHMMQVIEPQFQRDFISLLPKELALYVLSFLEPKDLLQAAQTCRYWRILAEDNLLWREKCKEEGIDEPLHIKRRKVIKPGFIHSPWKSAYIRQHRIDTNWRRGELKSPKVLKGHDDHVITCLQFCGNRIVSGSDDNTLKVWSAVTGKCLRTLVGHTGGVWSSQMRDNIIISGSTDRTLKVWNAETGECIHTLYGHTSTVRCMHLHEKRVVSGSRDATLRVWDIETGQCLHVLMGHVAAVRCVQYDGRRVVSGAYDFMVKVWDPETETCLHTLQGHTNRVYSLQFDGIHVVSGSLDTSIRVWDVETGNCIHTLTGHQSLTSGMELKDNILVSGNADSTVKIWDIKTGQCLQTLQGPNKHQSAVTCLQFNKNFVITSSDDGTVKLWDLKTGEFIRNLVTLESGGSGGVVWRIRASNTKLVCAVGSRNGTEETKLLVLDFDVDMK
GPR151 confirm: confirmation of human GPR151 activators. shares compounds with GPR151 ag. GPR151 PathHunter beta-arrestin cells, luminescence, 90 min; % of EA-reagent control over plate median. activation, % at 11.2 µM. 6,700 tested, under 10 active. AID 1508609;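 active means mean percent activation across replicates above the confirmation screen cutoff of 4.91%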
GPR119 ag: counter-screen for GPR151 activators: effect on human GPR119; activation, % at 11.2 µM; hit rate 0.3% among 6,700; AID 1508611; shares compounds with GPR151 ag; GPR119 PathHunter beta-arrestin cells, luminescence, 90 min; 0 = compound-well median, 100 = enzyme-acceptor control;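 active means mean percent activation in the counterscreen above 29.09%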;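 further: counterscreen on off-target GPR119 to flag nonselective hits from the GPR151 activator screen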
An asterisk follows results filed as active; ! = a repeat was not active.

How did CC1Cc2ccccc2N1S(=O)(=O)c1ccccc1F (configuration not stated) do in these assays?
TEAD-YAP block: -0.5; GPR151 ag: -1.5; MITF inh: 4.0; FBW7 activator: 0.0

Results for Cc1ccsc1CN[C@@H]1C[C@@H](C(=O)NC(C)C)N(C(C)C)C1 ?
TEAD-YAP block: 12.1; GPR151 ag: -0.2; MITF inh: 3.9; FBW7 activator: 0.0

What do the screens show for `Cc1cccn2c(=O)c3cc(C(=O)N4CCc5ccccc54)sc3nc12`?
TEAD-YAP block: 4.3; GPR151 ag: 5.0*; MITF inh: 9.5; FBW7 activator: 0.1; GPR151 confirm: -0.2; GPR119 ag: 5.7

Results for CC(=O)c1cccc(-c2nc(C)cc(Nc3ccc(N4CCOCC4)cc3)n2)c1 ?
TEAD-YAP block: -4.4; GPR151 ag: 0.0; MITF inh: 8.9; FBW7 activator: -0.2

Results for O=C(CNC(=O)c1cccc(Br)c1)N/N=C/c1cn[nH]c1-c1ccccc1 ?
TEAD-YAP block: 6.7; GPR151 ag: 0.5; MITF inh: 2.3; FBW7 activator: 0.0

What do the screens show for `CN(C(=O)c1ccc(F)cc1)c1ccccc1C(=O)NCc1ccccc1`?
TEAD-YAP block: 7.7; GPR151 ag: 9.0*; MITF inh: 0.5; FBW7 activator: 0.0; GPR151 confirm: 0.8; GPR119 ag: 14.1

How did COc1cc(NS(=O)(=O)c2ccc(NC(=O)c3ccc(Cl)cc3)cc2)nc(OC)n1 do in these assays?
TEAD-YAP block: 15.2; GPR151 ag: 1.8; MITF inh: 3.2; FBW7 activator: 0.0

Results for CCCCN(C)C(=O)CN1C(=O)C(CC)Oc2ccc(C)cc21 (configuration not stated) ?
TEAD-YAP block: -1.9; GPR151 ag: 8.8*; MITF inh: -16.5; FBW7 activator: 0.0; GPR151 confirm: -0.3; GPR119 ag: -9.0

How did COc1ccc(S(=O)(=O)N(C)C)c(Cl)c1Cl do in these assays?
TEAD-YAP block: -43.1; GPR151 ag: 16.1*; MITF inh: 1.2; FBW7 activator: -0.1; GPR151 confirm: 1.4; GPR119 ag: 8.8

How did CC(C)N1CCN(Cc2ccc(OC3CCCC3)cc2)CC1CCO (configuration not stated) do in these assays?
TEAD-YAP block: 12.7; GPR151 ag: 17.3*; MITF inh: 10.3; FBW7 activator: 0.1; GPR151 confirm: -0.9; GPR119 ag: 1.6

Results for C=CCn1c(COc2cccc(C)c2C)n[nH]c1=S ?
TEAD-YAP block: 4.2; GPR151 ag: 5.0*; MITF inh: 4.5; FBW7 activator: 0.0; GPR151 confirm: 0.0; GPR119 ag: 1.1

How did CSc1ccc(NC(=O)Nc2c(C)n(-c3ccccc3)c(=O)n2C)cc1 do in these assays?
TEAD-YAP block: 8.4; GPR151 ag: 6.5*; MITF inh: 6.9; FBW7 activator: 0.1; GPR151 confirm: 0.2; GPR119 ag: 13.9

Results for CC(C)CC(=O)Nc1ccc(Cl)c([N+](=O)[O-])c1 ?
TEAD-YAP block: 4.0; GPR151 ag: 1.5; MITF inh: 5.6; FBW7 activator: 0.1

What do the screens show for `Cc1ccc(C(C)(C)C)c(OCCn2ccnc2)c1`?
TEAD-YAP block: -13.0; GPR151 ag: -1.8; MITF inh: 28.3; FBW7 activator: -0.1

What do the screens show for `O=C(O)CCSCc1ccc([N+](=O)[O-])cc1`?
TEAD-YAP block: -2.6; GPR151 ag: -1.8; MITF inh: -10.6; FBW7 activator: 0.1

How did O=C1CCCN1CCn1cnc2c(NCCOc3ccccc3)nc(N3CCN(c4ccccn4)CC3)nc21 do in these assays?
TEAD-YAP block: 3.6; GPR151 ag: 1.0; MITF inh: 11.0; FBW7 activator: 0.2

Results for CNc1cc([N+](=O)[O-])ccc1N/C=C\C(=O)c1ccc(OC)cc1OC ?
TEAD-YAP block: -19.8; GPR151 ag: 5.8*; MITF inh: 15.8; FBW7 activator: 0.0; GPR151 confirm: 0.3; GPR119 ag: -1.4

Results for CCCN(CCC)CCCNC(=O)C(=O)Nc1ccc(I)cc1 ?
TEAD-YAP block: 3.1; GPR151 ag: 10.9*; MITF inh: -1.1; FBW7 activator: 0.1; GPR151 confirm: 0.1; GPR119 ag: -0.1

Results for Cc1ccc2cc(CN(CC3CCCO3)C(=O)C3CCC3)c3nnnn3c2c1 (configuration not stated) ?
TEAD-YAP block: 11.8; GPR151 ag: 8.4*; MITF inh: 4.0; FBW7 activator: -0.1; GPR151 confirm: 3.6; GPR119 ag: 8.4

How did O=C(CCCn1c(=S)[nH]c2ccccc2c1=O)N1CCc2ccccc2C1 do in these assays?
TEAD-YAP block: 4.7; GPR151 ag: 1.1; MITF inh: 8.7; FBW7 activator: 0.0

How did COc1ccccc1CCN1C(=O)CCC1CCNCCOc1ccccc1 (configuration not stated) do in these assays?
TEAD-YAP block: -16.3; GPR151 ag: 7.1*; MITF inh: -3.2; FBW7 activator: 0.2; GPR151 confirm: 0.4; GPR119 ag: 9.1

Results for CCN(CC)C(=O)C(=O)N1CCN(c2ccc(OC)cc2)CC1 ?
TEAD-YAP block: 11.9; GPR151 ag: 0.3; MITF inh: -9.1; FBW7 activator: 0.0

Results for Cc1ccccc1-n1c(C)cc(/C=C2\C(=O)NC(=O)N(C)C2=O)c1C ?
TEAD-YAP block: 2.1; GPR151 ag: -0.3; MITF inh: 8.8; FBW7 activator: -0.6

What do the screens show for `CN(C)c1ccc(-c2nc(-c3cc4ccccc4oc3=O)cs2)cc1`?
TEAD-YAP block: 3.9; GPR151 ag: 0.5; MITF inh: 11.6; FBW7 activator: 0.1

Results for COc1cc(-c2cn[nH]c2)cc2c(=O)[nH]c(C3COc4ccc(C)cc4C3)nc12 (configuration not stated) ?
TEAD-YAP block: 7.0; GPR151 ag: 5.6*; MITF inh: 9.9; FBW7 activator: 0.3; GPR151 confirm: -0.6; GPR119 ag: -5.7

What do the screens show for `CC1(C)CC(=O)C=C(Nc2ccc(Br)cc2)C1`?
TEAD-YAP block: -9.3; GPR151 ag: 0.6; MITF inh: 3.8; FBW7 activator: 0.0

How did COc1ccc(-c2nc(-c3cccs3)[nH]c2-c2ccc(OC)cc2)cc1 do in these assays?
TEAD-YAP block: 3.8; GPR151 ag: 1.5; MITF inh: -1.1; FBW7 activator: -0.1

Results for O=C(CN1CC(=O)Oc2ccccc21)NCC1CCCO1 (configuration not stated) ?
TEAD-YAP block: -18.1; GPR151 ag: 13.2*; MITF inh: 2.6; FBW7 activator: 0.4; GPR151 confirm: -1.3; GPR119 ag: -9.3

What do the screens show for `CCN(CC)CCCCNc1ncc2cc(-c3cc(OC)cc(OC)c3)c(NC(=O)NC(C)(C)C)nc2n1`?
GPR151 ag: 5.3*; MITF inh: 4.7; GPR151 confirm: -0.8; GPR119 ag: 4.5

Results for COc1cc2c(cc1NC(=O)c1cccc([N+](=O)[O-])c1)oc1ccccc12 ?
TEAD-YAP block: -1.2; GPR151 ag: 6.9*; MITF inh: 8.0; FBW7 activator: 0.0; GPR151 confirm: 0.8; GPR119 ag: 0.2
